Bioassay records: PubChem BioAssay, National Center for Advancing Translational Sciences (NCATS)
HT1080NT lethal = kills 2HG-producing HT-1080-NT fibrosarcoma cells; HT-1080-NT fibrosarcoma viability, CellTiter-Glo ATP luminescence, 48 h; Potency, µM (titrated, usually from 46.1 µM), inactives show top-dose activity, negative = less viability, actives largely listed as cytotoxic; 1.6% of 360,000 active; AID 686970;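 further: NT is the 2HG producing partner of a matched IDH1 knockdown line; potency means the concentration at half of the fitted maximal effect; 0% = DMSO-treated cells and -100% = media-only wells without cells; nearly all actives have a fitted effect of over 55% in size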
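Compounds were tested in concentration-response format on HT-1080-NT cells for 48 hours at 37 degrees C. Cell viability came from CellTiter-Glo luminescence; curves were classified by r2, response magnitude and activity.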
HT1080 IDH1KD tx = toxicity to HT-1080 IDH1 knockdown cells (counter line); HT-1080 IDH1 knockdown viability, ATP luminescence, 48 h; Potency, µM (highest dose often 46.1 µM), without a hit: at the highest dose activity, negative = toxicity, most hits filed as cytotoxic; 2% of 360,000 active;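 further: potency means the concentration at half of the fitted maximal effect; 0% = DMSO wells and -100% = cell-free medium wells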
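Luminescent ATP read-out (CellTiter-Glo, 10 min at room temperature) after 48 h compound exposure at 37 °C gave viability of IDH1-knockdown HT-1080 cells. Activity was normalised to DMSO and cell-free wells, then fitted as concentration-response curves.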
TDP1 cell noCPT = qHTS for Inhibitors of human tyrosyl-DNA phosphodiesterase 1 (TDP1): qHTS in cells in absence of CPT. DT40 Tdp1-/- hTDP1 cells, no CPT, ATP luminescence, 48 h. Potency, µM (doses to about 46.2 µM), for inactives: top-dose activity change, negative = growth inhibition, usual class: inhibitors. 15% of 420,000 active. AID 686978, 2013; further: potency means the concentration at half of the fitted maximal effect; nearly all actives have a fitted effect of over 55% in size
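Seeded 400 DT40-hTDP1 cells/well (vehicle DMSO, no 20 nM CPT); pinned compounds; ≥48 hr at 37 °C; CellTiter-Glo luminescence as viability measure.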
DT40 TDP1 CPT = growth inhibition of DT40 Tdp1-/-;hTDP1 cells with camptothecin (screen for TDP1 inhibitors) | chicken DT40 Tdp1-/-;hTDP1 cells + 20 nM CPT, ATP luminescence, 48 h | Potency, µM (series often up to 46.2 µM), for the others: top-dose activity change, negative = growth inhibition, hits mostly inhibitors | 12% of 420,000 active; further: potency means the concentration at half of the fitted maximal effect; nearly all actives have a fitted effect of over 55% in size
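Chicken DT40 Tdp1-/- cells stably complemented with human TDP1 were seeded at 400 cells/well in medium containing 20 nM camptothecin, exposed to pin-transferred compounds, and grown at 37 °C for at least 48 hr. Viability was read as ATP luminescence.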
IL1B secr inh = inhibitors of inflammasome signaling (IL-1 beta secretion); AID 743279; THP-1 LPS/ATP IL-1B secretion, AlphaLISA, 16 h; active compounds read low; activity change, % at 57.5 µM; 4.7% of 360,000 active; in the data active means activity change below about -50%; inconclusive means mostly about -30% to -49%
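Secreted IL-1B measured by AlphaLISA bead assay after 16 h compound exposure of THP-1 cells; compounds (final up to 57.5 uM) added 1 h before LPS (250 ng/mL) and ATP (1.25 mM) stimulation; lower signal means less secretion.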
* marks the source's active call; other numbers are inactive results. In the library only some 19% were active in any assay of this set; here they are far more common. Unless noted, the call rests on the fitted dose curve; in most records, active means well fitted curve in the direction sought with a large enough effect; inconclusive means small, poorly fitted or top-dose-only effect, or another doubt; inactive means no such curve, though single readings can be large; an effect the other way counts as inactive or inconclusive. Unless noted, on the % scale 0 is the no-effect control and ±100 the full control effect.

CCC(C)NC(=O)COC(=O)c1ccc(Cl)cc1O (configuration not stated) was read as HT1080NT lethal 1%, HT1080 IDH1KD tx 12%, TDP1 cell noCPT -1%, DT40 TDP1 CPT 0% and IL1B secr inh -12.
CCn1c(/C=C/c2cc[n+](C)cc2)nc2ccccc21 was read as HT1080NT lethal 6%, HT1080 IDH1KD tx 8%, TDP1 cell noCPT -4%, DT40 TDP1 CPT -16% and IL1B secr inh -13.
For CCOC(=O)C1=NNC2(c3ccc(Cl)cc3)C(=O)N(c3ccc(C)cc3)C(=O)C12 (configuration not stated) the results were HT1080NT lethal -2%, HT1080 IDH1KD tx 1%, TDP1 cell noCPT 1%, DT40 TDP1 CPT -22% and IL1B secr inh 29.
`Cc1cc(C)cc(-n2c(SCC(=O)NCc3ccc4c(c3)OCO4)nc3ccccc3c2=O)c1` gave HT1080NT lethal 1%, HT1080 IDH1KD tx 4%, TDP1 cell noCPT 18µM*, DT40 TDP1 CPT 7.3µM* and IL1B secr inh -8.
CN(C)S(=O)(=O)c1cccc(CSc2cccc[n+]2[O-])c1 was read as HT1080NT lethal -2%, HT1080 IDH1KD tx 1%, TDP1 cell noCPT 1%, DT40 TDP1 CPT -12% and IL1B secr inh 19.
`COc1ccc(C(=O)Nc2ccc3nc(N4CCCCC4)cc(C)c3c2)c(OC)c1` gave TDP1 cell noCPT inconclusive and DT40 TDP1 CPT -24%.
Cc1ccc(S(=O)(=O)c2nc(-c3ccccc3Cl)oc2N2CCCCCC2)cc1 was read as TDP1 cell noCPT 18µM* and DT40 TDP1 CPT 23µM*.
For Cc1cc(N2CCCC2)nc2ccc(NC(=S)NC(C)C)cc12 the results were HT1080NT lethal 4%, HT1080 IDH1KD tx 10%, TDP1 cell noCPT 16µM*, DT40 TDP1 CPT inconclusive and IL1B secr inh -15.
`COc1ccc(CCNC(=O)Cn2nnc(-c3ccccc3F)n2)cc1OC` gave HT1080NT lethal -6%, HT1080 IDH1KD tx -25%, TDP1 cell noCPT -4%, DT40 TDP1 CPT 9% and IL1B secr inh 27.
For Cc1ccnc(NS(=O)(=O)c2ccc(NC(=O)c3ccc(N4C(=O)CCC4=O)cc3)cc2)n1 the results were HT1080NT lethal 0%, HT1080 IDH1KD tx 11%, TDP1 cell noCPT -14%, DT40 TDP1 CPT 8% and IL1B secr inh -4.
COc1cccc2cc(-c3nc(-c4ccc(Cl)cc4)cs3)c(=O)oc12 was read as TDP1 cell noCPT inconclusive and DT40 TDP1 CPT -4%.
`N#Cc1c(-c2ccc(F)cc2)c(-c2ccc(F)cc2)nn(CCO)c1=O` gave HT1080NT lethal 6.5µM*, HT1080 IDH1KD tx 8.2µM*, TDP1 cell noCPT 3.3µM*, DT40 TDP1 CPT 4.6µM* and IL1B secr inh 5.
For COC(=O)CN(c1cccc(F)c1)S(C)(=O)=O the results were HT1080NT lethal 14%, HT1080 IDH1KD tx 8%, TDP1 cell noCPT 8%, DT40 TDP1 CPT 1% and IL1B secr inh 8.
For O=C(C1CC(=O)N(c2ccc3c(c2)OCCO3)C1)N1CCN(c2ccccc2O)CC1 (configuration not stated) the results were HT1080NT lethal -4%, HT1080 IDH1KD tx -1%, TDP1 cell noCPT inconclusive, DT40 TDP1 CPT 21µM* and IL1B secr inh -9.
Screening COc1ccc(C[C@H]2CN3C(=NC[C@@H]3C(C)C)N2CCNC(=O)c2ccc(C)c(Br)c2)cc1 returned HT1080NT lethal inconclusive, HT1080 IDH1KD tx -26%, TDP1 cell noCPT 8.2µM*, DT40 TDP1 CPT 9.2µM* and IL1B secr inh -63*.
COC(=O)CC1C(C)(C)C(OC(C)=O)C2[C@H](OC(C)=O)[C@]34O[C@]2(O)[C@]1(C)C3CC[C@]1(C)C4=CC(=O)OC1c1ccoc1 (some centres not stated) was read as TDP1 cell noCPT 16µM* and DT40 TDP1 CPT inconclusive.
CCCCNC(=O)[C@H]1C[C@H]1[C@@H](O)[C@H](CO)NC(=O)[C@H](Cc1ccccc1)NC(=O)OC(C)(C)C was read as HT1080NT lethal 17%, HT1080 IDH1KD tx 13%, TDP1 cell noCPT 1%, DT40 TDP1 CPT -21% and IL1B secr inh 6.
For CC[C@@]1(C(=O)OC)N[C@H](CN(C)S(=O)(=O)c2ccc(OC(F)(F)F)cc2)[C@@H]2C(=O)N(C)C(=O)[C@@H]21 the results were HT1080NT lethal 8%, HT1080 IDH1KD tx 4%, TDP1 cell noCPT -1%, DT40 TDP1 CPT -29% and IL1B secr inh 1.
Cc1ccc(NC(=O)C2CCN(C(=O)c3ccc(F)cc3)CC2)nc1 was read as HT1080NT lethal 0%, HT1080 IDH1KD tx 7%, TDP1 cell noCPT -12%, DT40 TDP1 CPT -12% and IL1B secr inh 12.
Cc1cc(C)c2c(c1)cc(C)c1nnc(SCC(=O)Nc3ccc(S(=O)(=O)N4CCCCC4)cc3)n12 was read as HT1080NT lethal -8%, HT1080 IDH1KD tx -16%, TDP1 cell noCPT 21µM*, DT40 TDP1 CPT inconclusive and IL1B secr inh 1.
`CCCOc1ccc(C(=O)NC(=S)NCc2cccnc2)cc1` gave HT1080NT lethal 0%, HT1080 IDH1KD tx -12%, TDP1 cell noCPT inconclusive, DT40 TDP1 CPT inconclusive and IL1B secr inh -6.
CCN1C(=O)c2ccccc2S(=O)c2ccc(C(=O)N3CCN(c4cc(Cl)ccc4C)CC3)cc21 (configuration not stated) was read as TDP1 cell noCPT 23µM* and DT40 TDP1 CPT inconclusive.
COc1ccccc1OCCN1CSC(=S)N(C)C1 was read as HT1080NT lethal 9.2µM*, HT1080 IDH1KD tx 7.3µM*, TDP1 cell noCPT 1.8µM*, DT40 TDP1 CPT 1.2µM* and IL1B secr inh -107*.
O=C(Nc1nc(-c2ccccc2)cs1)c1cccc([N+](=O)[O-])c1 was read as HT1080NT lethal -9%, HT1080 IDH1KD tx -13%, TDP1 cell noCPT inconclusive, DT40 TDP1 CPT inconclusive and IL1B secr inh -79*.
Cc1cc(/C=N/n2cnnc2)c(C)n1-c1ccc(OCc2ccccc2F)cc1 was read as HT1080NT lethal inconclusive, HT1080 IDH1KD tx inconclusive, TDP1 cell noCPT 13µM*, DT40 TDP1 CPT 21µM* and IL1B secr inh -85*.
For Nc1nc(Cl)c(C=O)c(N2CCCCC2)n1 the results were HT1080NT lethal inconclusive, HT1080 IDH1KD tx inconclusive, TDP1 cell noCPT -2%, DT40 TDP1 CPT 0% and IL1B secr inh -95*.
For O=C(Cn1c(=O)c2cccn2c2ccc(F)cc21)N1CCN(c2ccccc2)CC1 the results were TDP1 cell noCPT -15% and DT40 TDP1 CPT -12%.
CCOc1cc(N2CCOCC2)c(OCC)cc1NC(=O)CSc1ncccc1C(=O)O was read as HT1080NT lethal -3%, HT1080 IDH1KD tx -6%, TDP1 cell noCPT 6.5µM*, DT40 TDP1 CPT inconclusive and IL1B secr inh 19.
Screening CC(NC(=O)c1ccncc1)c1ccc(Br)cc1 (configuration not stated) returned HT1080NT lethal -2%, HT1080 IDH1KD tx -4%, TDP1 cell noCPT inconclusive, DT40 TDP1 CPT -27% and IL1B secr inh -9.
`COc1cc(-c2c(NC(=O)c3ccco3)oc3c(C)cccc3c2=O)cc(OC)c1OC` gave HT1080NT lethal -10%, HT1080 IDH1KD tx -2%, TDP1 cell noCPT 18µM*, DT40 TDP1 CPT -27% and IL1B secr inh 8.
